PubChem BioAssay (NCI)
Compounds without any hit were thinned out: in the full panel of roughly 83,000, 20% have a hit.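 How to read the values: 0–100, growth inhibition (40 = 60% inhibited); 0, no net growth; -100 to 0, cell death (-40 = 40% of starting cells died; -100 = all dead).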 Unmarked numbers belong to inactive results. Active and inactive are the calls of the source. How the source made its calls: active means growth percent below 10; inactive means the rest.

Columns and labels:
Assay in all cases: NCI-60 one-dose screen, 48 h (100 = growth as untreated, 0 = no growth, -100 = all killed)
Settings in all cases: 10 µM unless noted
NCI-H23 lung = tested on: NCI-H23 lung
NCI-H226 lung = tested on: NCI-H226 lung
NCI-H322M lung = tested on: NCI-H322M lung
HOP-62 NSCLC = tested on: HOP-62 NSCLC
NCI-H460 lung = tested on: NCI-H460 lung
HOP-92 NSCLC = tested on: HOP-92 NSCLC
NCI-H522 lung = tested on: NCI-H522 lung
A549/ATCC NSCLC = tested on: A549/ATCC NSCLC
786-0 renal = tested on: 786-0 renal
COLO 205 colon = tested on: COLO 205 colon
DU-145 prostate = tested on: DU-145 prostate
K-562 leukemia = tested on: K-562 leukemia
MALME-3M melanoma = tested on: MALME-3M melanoma
MDA-MB-231 breast = tested on: MDA-MB-231 breast
RXF 393 renal = tested on: RXF 393 renal
SF-268 CNS = tested on: SF-268 CNS
SF-295 CNS = tested on: SF-295 CNS
SF-539 CNS = tested on: SF-539 CNS
M14 melanoma = tested on: M14 melanoma

SMILES	growth (NCI-H23 lung)	growth (NCI-H226 lung)	growth (NCI-H322M lung)	growth (HOP-62 NSCLC)	growth (NCI-H460 lung)	growth (HOP-92 NSCLC)	growth (NCI-H522 lung)	growth (A549/ATCC NSCLC)	growth (786-0 renal)	growth (COLO 205 colon)	growth (DU-145 prostate)	growth (K-562 leukemia)	growth (MALME-3M melanoma)	growth (MDA-MB-231 breast)	growth (RXF 393 renal)	growth (SF-268 CNS)	growth (SF-295 CNS)	growth (SF-539 CNS)	growth (M14 melanoma)
CC(=O)N1Cc2ccccc2C(C)Cc2cc(Cl)ccc21 (stereo not drawn)	106%	117%	97.9%	102%	105%	99.3%	95.8%	96.5%	95.9%	117%	114%	102%	103%	102%	124%	104%	110%	107%	103%
COc1cc(-n2nc(C(=O)Nc3ccc(C(=O)O)cc3)nc2-c2ccccc2)cc(OC)c1OC	97.4%	103%	24.5%	85.1%	115%	83.5%	55.9%	74.7%	92.1%	104%	70.6%	100%	94.2%	99%	106%	92%	103%	106%	100%
O=C1OC(c2ccccc2)=N/C1=C\c1ccc([N+](=O)[O-])cc1	100%	93.6%	96.2%	90.1%	94.6%	87.1%	94.9%	120%	98.6%	109%	109%	112%	89%	94.1%	101%	101%	103%	99.2%	95.4%
O=C(c1ccccc1)C(Cl)C(Cl)c1ccccc1 (stereo not drawn)	86.7%	7.49% (active)	106%	110%	93.7%	75.7%	-83.5% (active)	92.7%	-17.8% (active)	-40.2% (active)	45.7%	-1.74% (active)	4.33% (active)	25.8%	17.2%	82.5%	104%	31%	46.8%
Nc1ccccc1C#C/C=C\C#Cc1cccc(O)c1	97.3%	95.4%	93.6%	40.2%	34.7%	-30.1% (active)	52.9%	64.5%	61.5%	81.2%	73.1%	30.9%	51.6%	39.7%	59%	65.3%	40.2%	42.9%	31.5%
Cc1ccc(S(=O)(=O)OCC(=O)Nc2ccc(C(=O)O)c(O)c2)cc1	131%	126%	104%	100%	103%	-60.6% (active)	93.8%	101%	108%	131%	100%	70.2%	106%	97.2%	63.1%	97%	110%	96.1%	95.4%
O=P([O-])(O)OP(=O)([O-])O.[NH-][C@H]1CCCC[C@@H]1[NH-].[OH-].[OH-].[Pt+4]	102%	108%	115%	111%	106%	114%	93.4%	92.1%	107%	110%	109%	110%	111%	107%	115%	101%	87.1%	105%	120%
C=CCOc1ccc(/C(O)=C2\C(=O)C(=O)N(c3nccs3)C2c2ccccc2F)cc1 (stereo not drawn)	119%	102%	80%	92.3%	94.4%	106%	100%	95.4%	95.5%	104%	114%	109%	92.1%	112%	-20.5% (active)	116%	85.1%	125%	82.7%
Cc1ccc(-c2csc3nc(C)c(CCCl)c(=O)n23)cc1	87.5%	78.6%	98.5%	87.8%	99.5%	80.8%	88.8%	98%	104%	119%	104%	95%	107%	79.9%	106%	91.4%	104%	108%	103%
CCCS(=O)(=O)c1nc(NC2CC2)cc(-c2ccc3c(ccn3C3CC(C)(C)NC(C)(C)C3)c2)n1	10%	-63% (active)	32.5%	7.4% (active)	-74.1% (active)	87.6%	-64.1% (active)	-61.4% (active)	-87.3% (active)	-48.8% (active)	8.45% (active)	-52.6% (active)	-56.3% (active)	-78.8% (active)	-87.3% (active)	-48.7% (active)	-48.9% (active)	-88.1% (active)	-78.2% (active)
COc1cc(C(=O)N2CCN(C(=O)c3ccco3)CC2)c(N)cc1OCc1ccccc1	111%	88.4%	91.3%	94.6%	113%	61%	84.4%	93.3%	95.6%	125%	115%	85.3%	107%	101%	89.9%	108%	115%	98.2%	102%
CCOC(=O)CC/C(C)=N\Nc1ccc([N+](=O)[O-])cc1	99.5%	67.9%	77.3%	63.2%	27.1%	89.8%	38.8%	24.4%	72.9%	34.7%	88.6%	6.98% (active)	104%	80.8%	97.5%	73.5%	60%	69.8%	29.3%
O=C(Cc1c(F)cccc1Cl)Nc1ccc(S(=O)(=O)Nc2ncccn2)cc1	97.6%	99.4%	116%	96.2%	114%	91.1%	104%	110%	103%	105%	104%	89.7%	124%	109%	38.1%	116%	92.5%	96.5%	110%
COc1cc(C2CC(c3c(C)[n+]([O-])c4ccccc4[n+]3[O-])=NN2)cc(OC)c1OC (stereo not drawn)	99.6%	100%	119%	106%	112%	87.8%	104%	113%	102%	102%	112%	106%	112%	104%	-20.2% (active)	112%	103%	124%	101%
Cc1ccc2nc(-c3c(N)n[nH]c3CCCO)[nH]c(=O)c2c1	105%	97.5%	107%	92.1%	110%	82.8%	114%	103%	101%	105%	121%	102%	137%	99.5%	167%	104%	114%	96.4%	102%
Cc1oc2ncnc(Nc3ccccc3)c2c1C(=O)NCCO	92%	106%	108%	99%	98.6%	88.6%	96.6%	98.1%	98.7%	100%	105%	29.4%	107%	75%	104%	99.8%	100%	88.6%	106%
COc1ccc(/C=C/C(=O)/C=C/c2cc3ccc(Cl)cc3[nH]c2=O)cc1	81.1%	81%	97.2%	85.3%	86.7%	103%	82.3%	93.1%	94.9%	90.5%	88.2%	53.2%	107%	59.4%	86.9%	86.5%	94.8%	92%	86.4%
